From PubChem BioAssay AID1159580 (chemical genetic matrix, 2015)
About 2,000 (36%) of roughly 5,500 compounds were called active. Another 18% or so got no clear call; they are omitted. Rule as the data show it: active = normalized growth mostly below about 0.91 (no sharp cut-off); inconclusive = no clear call, values can overlap the other calls; inactive = mostly above about 0.92. The list shows a part of the results.

Assay: chemical genetic growth profiling, strain panel (AID 1159580);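 also: tested at 20 µM; growth read once vehicle control cultures reached saturation at 30 °C; 1 = growth at the plate median or of vehicle wells; lower values mean less growth of the strain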
Details: S. cerevisiae deletion strains, growth OD

Measured: normalized growth

c1ccc(CCCN2CCN(CCOC(c3ccccc3)c3ccccc3)CC2)cc1
active: locus YCL061C, strain MRC1 (second series), hits give low values 0.932
inactive: locus YAL013W, strain DEP1, hits give low values 0.977 | locus YAL040C, strain CLN3, hits give low values 0.967 | locus YDR363W, strain ESC2, hits give low values 0.941 | locus YER002W, strain NOP16, hits give low values 0.998 | locus YJR075W, strain HOC1, hits give low values 0.93 | locus YMR263W, strain SAP30, hits give low values 0.992 | locus YNL175C, strain NOP13, hits give low values 0.996 | locus YNL197C, strain WHI3, hits give low values 0.991 | locus YNL224C, strain SQS1, hits give low values 1.02 | locus YOR083W, strain WHI5 (second series), hits give low values 0.881 | locus YPL055C, strain LGE1, hits give low values 0.95
